Hits are enriched below; roughly 1.2% of the tested compounds scored in any of these assays.
Platelet DG rel: inhibitors of platelet dense granule secretion, primary screen, cell-based, MLPCN, human platelets; human platelet-rich plasma, SFLLRN dense granule ATP release, luminescence; inhibition, %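 (compounds screened at 7.5 µM in platelet-rich plasma)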; hit rate 0.22% among 300,000; AID 1663, 2009;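 active = mean replicate score, as percent of positive control, at or above 50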
SKN-1 inh: suppressors of acrylamide-induced Pgst-4::GFP reporter in worms, primary screen, SKN-1 inhibitor project, whole organism, uHTS, GFP/RFP fluorescence ratio, strain VP596; C. elegans VP596 Pgst-4::GFP/RFP ratio, 24 h; inhibition, % at 21.8 µM; hit rate 0.49% among 360,000;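 active = interference check ratio from 0.5 to 1.5 plus GFP to RFP signal ratio inhibition reaching or exceeding a fixed threshold, cut at about 30% in these data, passing the limit was not always enough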
ABCB6 inh MLPCN: ABCB6 transporter inhibitors, primary screen, K562-ABCB6 cells, flow cytometry, MLPCN library; AID 602162, 2011; fluorescence ratio to DMSO, % at 10 µM; hit rate 0.19% among 360,000; K562-ABCB6 porphyrin accumulation, 1 h; stronger effect = lower value;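 active = fluorescence ratio to DMSO below 75%, the collection mean minus 3 SD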;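 note: signal is porphyrin accumulated inside mitochondria; 100% equals median channel fluorescence of DMSO control wells; lower ratio means ABCB6 inhibition with less porphyrin fluorescence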
Target sequence (Q9NP58 whole entry, looked up): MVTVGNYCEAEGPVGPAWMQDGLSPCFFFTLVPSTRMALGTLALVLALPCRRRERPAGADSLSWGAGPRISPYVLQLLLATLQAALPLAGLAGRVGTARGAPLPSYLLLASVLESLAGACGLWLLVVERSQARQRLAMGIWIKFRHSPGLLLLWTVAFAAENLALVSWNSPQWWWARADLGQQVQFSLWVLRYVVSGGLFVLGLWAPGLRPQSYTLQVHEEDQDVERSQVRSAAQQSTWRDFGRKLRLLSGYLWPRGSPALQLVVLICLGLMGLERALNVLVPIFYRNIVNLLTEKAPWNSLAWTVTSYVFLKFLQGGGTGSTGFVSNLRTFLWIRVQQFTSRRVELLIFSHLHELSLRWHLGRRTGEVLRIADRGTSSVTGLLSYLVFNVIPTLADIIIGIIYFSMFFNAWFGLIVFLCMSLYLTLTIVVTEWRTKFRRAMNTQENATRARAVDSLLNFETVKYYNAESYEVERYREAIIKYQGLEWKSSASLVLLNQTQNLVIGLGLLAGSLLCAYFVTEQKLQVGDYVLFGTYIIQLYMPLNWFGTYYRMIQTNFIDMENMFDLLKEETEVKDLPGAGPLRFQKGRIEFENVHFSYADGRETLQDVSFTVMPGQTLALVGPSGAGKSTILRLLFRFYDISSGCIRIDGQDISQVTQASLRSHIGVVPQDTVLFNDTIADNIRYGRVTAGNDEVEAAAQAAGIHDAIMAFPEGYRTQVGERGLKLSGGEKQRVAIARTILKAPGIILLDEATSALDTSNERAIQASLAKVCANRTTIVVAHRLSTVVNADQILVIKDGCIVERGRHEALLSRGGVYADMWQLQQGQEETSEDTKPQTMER
VLA-4 inh: inhibition in human VLA-4 binding assay, primary screen, VLA-4 allosteric modulator project, MLPCN library, flow cytometry, VLA-4 expressing cells. Integrin alpha-4 (Homo sapiens), P13612. ligand binding flow cytometry. inhibition, % (about 7 µM as worked out from the volumes in the protocol). hit rate 0.2% among 330,000; in the data active = inhibition above about 50%
Yeast superoxide: reduction of superoxide in aged yeast, primary screen, HTS | AID 2690, 2010 | hit rate 0.18% among 330,000 | superoxide response (% of plate mean), % at 10 µM | S. cerevisiae aged cells, superoxide DHE fluorescence; stronger effect = lower value;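 active = superoxide response under a set limit, about three screen SD below normal, cut at about 65% in these data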;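 note: yeast aged for seven days with compound at 30 °C before DHE staining; 100% = average MFI of all compound-treated wells on the plate with controls excluded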
Superoxide pick: superoxide lowering in aged yeast cells, confirmation, cherry picked compounds; shares compounds with Yeast superoxide; superoxide response (% of plate), % at 10 µM; hit rate 1% among 850; S. cerevisiae aging, superoxide DHE fluorescence; stronger effect = lower value;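 active = superoxide signal below 65% of the plate average of sample wells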;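 note: cells aged with compound for 7 days at 30 degrees C before staining; 100% equals mean DHE fluorescence of all compound wells on the plate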
DHE counter: DHE quenching or ROS scavenging interference in aged yeast, artefact control for yeast caloric restriction mimetic project, S. cerevisiae BY4741, flow cytometry. shares compounds with Yeast superoxide. DHE fluorescence; stronger effect = lower value. fluorescence response, % at 10 µM. 850 tested, under 10 active;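 active = fluorescence response below 15%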;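 note: percent of the mean fluorescence averaged over all compound wells on the plate; lower means stronger quenching of DHE signal or ROS scavenging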
Starred values were filed as active, the others as inactive; nt = not tested or not shown.

SMILES	Platelet DG rel	SKN-1 inh	ABCB6 inh MLPCN	VLA-4 inh	Yeast superoxide	Superoxide pick	DHE counter
COc1ccc(C(=O)N2CCN(c3cccc(Cl)c3)CC2)c(OC)c1	12	-10	105	-2	104	108	100
COc1ccc(/C=N/NC(=O)CCN2CCN(c3ccccc3)CC2)c(OC)c1OC	21	1	96	11	62*	108	106
COc1cc(CO)c(Br)cc1OCC(=O)Nc1ccccc1C	2	-4	98	15	64*	105	102
CC(C)Nc1ncnc2c1cnn2-c1ccc(Cl)cc1	-17	15	97	11	98	90	91
CCCCCCCCN1C(=O)[C@H](CC(=O)NCc2cccs2)C[C@@]2(C(=O)OC)CC(C)(C)CC=C12	nt	16	nt	nt	nt	nt	nt
COc1cc(OC)cc(C(=O)O/N=C(\N)c2ccncc2)c1	-3	16	96	3	62*	112	110
Cc1cccc(C)c1N1C(=O)c2ccccc2NC(=O)C1C(=O)NCC(C)C (stereo unspecified)	nt	-5	nt	nt	nt	nt	nt
COc1ccc(-c2ccc(C#N)c(SCC(=O)Nc3sc4c(c3C#N)CCC4)n2)cc1	3	33	90	5	107	nt	nt
O=C1C=CC(=O)c2c(O)c(N3CCN(CCO)CC3)c(Cl)c(O)c21	nt	32	104	nt	nt	nt	nt
COc1ccccc1C1=NN(C(=O)c2ccccc2)C(c2ccc(Br)cc2)C1 (stereo unspecified)	-4	10	76	-45	60*	101	98
CCCS(=O)(=O)NC(=O)C1(C)CCN(C(=O)c2cccc(C(F)(F)F)c2)C1 (stereo unspecified)	nt	1	99	nt	nt	nt	nt
COc1ccc2c3c(cccc13)N(C)N=C2C	2	41*	95	-4	59*	74	95
CCOC(=O)/C(C#N)=N/Nc1ccccc1C#N	-3	-9	92	0	114	nt	nt
CCCCCCCCN1CC(Cc2cc3ccccc3c3ccccc23)N(c2ccccc2)c2ccccc2C1=O (stereo unspecified)	nt	-2	nt	nt	nt	nt	nt
Cn1c(=O)c2c(nc(CN3CCOCC3)n2CCN2CCOCC2)n(C)c1=O	10	-6	97	7	60*	94	92
O=C(c1cccc(F)c1)N1CCN(c2cccc(C(F)(F)F)c2)CC1	-2	39*	94	-19	100	92	89
COc1ccc(CCNC(=O)c2ccc(OCC(=O)N3CCOCC3)c(OC)c2)cc1OC	2	5	89	-6	64*	100	104
OCCOCCn1c2ccccc2c2ccccc21	31	-7	96	6	80	95	92
O=C(NC(=S)NNC(=O)c1ccccc1O)c1ccco1	-7	-9	100	35	57*	93	111
COc1ccc(CCNc2nc(=S)[nH]c3cc(OC)c(OC)cc23)cc1OC	-6	-5	100	2	63*	99	97
CC(C)(C)c1ccc(S(=O)(=O)Nc2ccc(C(O)(C(F)(F)F)C(F)(F)F)cc2)cc1	nt	6	97	nt	nt	nt	nt
c1ccc2nc3ccccc3nc2c1	-2	0	114	-17	64*	67	94
Cc1ccc(S(=O)(=O)N(CC(=O)Nc2ccc(C(N)=O)cc2)C(=O)N2CCN(C)CC2)cc1	-4	0	93	-1	65*	114	99
CCOC(=O)NC(=O)/C(C#N)=N/Nc1c(F)cccc1F	-3	21	101	4	93	101	104
CC(C)(C)c1ccc(S(=O)(=O)NC(=O)C2(C)CCN2C(=O)C2(c3ccccc3)CC2)cc1 (stereo unspecified)	nt	0	95	nt	nt	nt	nt
SMILES	Platelet DG rel	SKN-1 inh	ABCB6 inh MLPCN	VLA-4 inh	Yeast superoxide	Superoxide pick	DHE counter
O=C(NC(=O)N1CCCC1)c1csnn1	-1	-1	100	8	64*	99	91
CC(C)c1ccc(C(=O)N2CCCC(c3cc(C(=O)Nc4ccc5c(c4)OCO5)no3)C2)cc1 (stereo unspecified)	nt	8	94	nt	nt	nt	nt
CC(=O)c1cccc(-c2ccnc3c2CC(C(=O)Nc2ccc(C(C)C)cc2)O3)c1 (stereo unspecified)	nt	-27	96	nt	nt	nt	nt
O=C(NCc1ccccc1)c1cc(C2CCCN(S(=O)(=O)c3cccs3)C2)on1 (stereo unspecified)	nt	-2	92	nt	nt	nt	nt
COc1cccc(C(c2sc3ncnn3c2O)N2CCc3ccccc3C2)c1 (stereo unspecified)	27	-6	89	3	100	nt	nt
CCN1CCc2nc(N)sc2C1	2	5	98	0	65*	112	109
CS(=O)(=O)Nc1ccccc1C(=O)N1CCN(c2ccccc2)CC1	-3	nt	nt	5	84	111	110
CCCN1C(=O)C(=O)c2cc(C)ccc21	nt	7	103	17	74	nt	nt
COC(=O)C1CN(C(=O)C(C)Oc2ccccc2Cl)c2ccccc2O1 (stereo unspecified)	0	-20	95	3	64*	101	102
O=c1[nH][nH]c2c1[C@H](c1ccc(Cl)cc1)O[C@H](C1CC1)C2	nt	-11	96	nt	nt	nt	nt
CC1CCCCN1S(=O)(=O)c1ccc(C(=O)Nc2nnc(C3CC3)o2)cc1 (stereo unspecified)	-15	12	98	9	91	97	102
CCN1C(=O)c2ccccc2S(=O)c2ccc(C(=O)NCCN(CC(C)C)CC(C)C)cc21 (stereo unspecified)	2	10	94	2	107	nt	nt
O=C(O)c1c(N2CCCCC2)ccc([N+](=O)[O-])c1N1CCCCC1	1	3	92	1	53*	102	109
CC(=O)N1CCc2cc(NC(=O)C3(C)CCN3Cc3ccc(C(C)C)cc3)ccc21 (stereo unspecified)	nt	1	104	nt	nt	nt	nt
COc1cccc(-c2nc(CS(=O)(=O)CC(=O)Nc3c(C)cccc3C)c(C)o2)c1	3	-8	90	9	105	nt	nt
Cn1c(=S)[nH]c(=O)c2ncc(=O)[nH]c21	7	0	111	-1	63*	103	91
Cc1nc2ccc(S(=O)(=O)CCC(=O)NCCc3ccccc3)cc2s1	nt	-10	99	nt	nt	nt	nt
CCC(=O)N1CCc2cc(S(=O)(=O)NCCC(=O)N3CCN(c4cccc(C)c4)C(C)C3)ccc21 (stereo unspecified)	3	-9	92	5	63*	105	109

Assay outcomes deposited in PubChem BioAssay by several laboratories.
